Results taken from ChEMBL document CHEMBL3988442, “University of Dundee, Small-Polar-MMV Screening Library” (2021).
The whole screen tested about 38,000 compounds, of which about 1,200 (3.2%) showed an effect of 50% or more. The median lay at about -58%. The sample as a whole holds a higher share of strong results than the screen did.

System: Plasmodium falciparum
Assay: Calibr Malaria Delayed Death Assay SOP
Assay type: functional, organism-based
Set-up: scale not given: in the data most compounds retested in dose-response had high values
Conditions: concentration 4.99e-06 (unit not given; other assays of the set use mol/L)

Going from `Cc1nn(C)c2nc(NCCCN3CCCC(CO)C3)sc12` (stereo not drawn) to `Cc1nc(C)n(CC2CN(CCCOc3ccccc3)CCO2)n1` (stereo not drawn), the “Percent Effect” value rises from -120% to -31.23%.

Going from `N#Cc1ccc(CN2CCNC(=O)C2c2cccs2)cc1` (stereo not drawn) to `N#Cc1csc(CNCCOc2ccccc2)c1`, the “Percent Effect” value rises from -98.76% to -47.61%.

Compared with `CC[C@]12CN3C[C@](CC)(CN(C1)C3c1[nH]c(=O)[nH]c(=O)c1C)C2=O` (stereo partly drawn), `COC(=O)CCC(=O)N1CCC2(CN(Cc3cccc(Cl)c3)C2)C1` is higher in “Percent Effect” value: -91.51% for the first, -43.68% for the second.

Compared with `CN(Cc1cccnc1)Cc1cn2c(n1)CN(C1CCOC1)CC2.O=C(O)C(F)(F)F.O=C(O)C(F)(F)F.O=C(O)C(F)(F)F` (stereo not drawn), `O=C(O)C(F)(F)F.O=C(O)C(F)(F)F.O=C(O)C(F)(F)F.c1cncc(CN2CCC3(COCCN(C4CCOCC4)C3)C2)c1` (stereo not drawn) is lower in “Percent Effect” value: -34.3% for the first, -45.9% for the second.

Going from `CC(C)CC(=O)NCCCn1cncn1` to `CC(=O)N(C)c1nc(CN2CCCC2Cn2cncn2)cs1` (stereo not drawn), the “Percent Effect” value falls from -49.15% to -120.1%.

Going from `CC(C)N1Cc2c(C(=O)N3CCN(C)CC3)nn(C)c2C1` to `Cc1ccc(C(=O)N2CCC3(CCCC3)CC2)c(=O)[nH]1`, the “Percent Effect” value rises from -111.4% to -40.97%.

Compared with `Cc1ccc(-c2nc(CN3CCCC3Cn3cncn3)co2)cc1` (stereo not drawn), `CCN(C(C)=O)c1nc(CN2CCCCC2Cn2cncn2)cs1` (stereo not drawn) is higher in “Percent Effect” value: -9.69% for the first, 7.085% for the second.

Going from `CN(C)c1ccccc1CN1CCCCC1CNS(C)(=O)=O` (stereo not drawn) to `CS(=O)(=O)NCC1CCCCN1Cc1ccccc1C#N` (stereo not drawn), the “Percent Effect” value falls from 58.92% to -35.93%.

First: CC1CS(=O)(=O)CCN1Cc1ccccc1N(C)C (stereo not drawn)
Second: Cc1cccc2nc(CN3CCCC(C)C3)cc(=O)n12 (stereo not drawn)
The “Percent Effect” value of the first is higher: -5.29% for the first, -16.65% for the second.

First: CCC1(CNCc2ncc[nH]2)CCCC1
Second: CCCC1(CNCc2ncc[nH]2)CCC1
The “Percent Effect” value of the first is higher: 66.04% for the first, 24.35% for the second.

Going from `c1ccc(CC2(CNCc3ncc[nH]3)CCC2)cc1` to `CN1CCNC(=O)C1CC(=O)NCCc1cnn(-c2ccccc2)c1` (stereo not drawn), the “Percent Effect” value falls from 42.05% to -54.63%.

First: Cl.c1cc(OCc2ccc3c(c2)OCO3)ccc1CNC1CC1
Second: CC1CCCN(Cc2ccc(CNC(=O)NCc3ccon3)cc2)C1 (stereo not drawn)
The “Percent Effect” value of the first is lower: -194.6% for the first, -178.1% for the second.

First: O=C(Nc1cccc(OCC(F)F)n1)c1ccncc1F
Second: O=C1NC(c2ccccc2)=N[C@@]12CC[C@@H]1CN(Cc3ccncc3)C[C@@H]12
The “Percent Effect” value of the first is lower: -156.1% for the first, 12.66% for the second.

Going from `O=C1NC(c2ccccc2)=N[C@@]12CC[C@@H]1CN(Cc3ccoc3)C[C@@H]12` to `O=C1NC(c2ccccc2)=N[C@@]12CC[C@@H]1CN(Cc3ccco3)C[C@@H]12`, the “Percent Effect” value falls from 57.5% to 17.95%.

Compared with `O=C(O)C(F)(F)F.O=C(c1ccco1)N1CCOCC2(CCN(C3CCOCC3)C2)C1` (stereo not drawn), `Cc1ccc(C(=O)N2CCOCC3(CCN(C4CCOCC4)C3)C2)o1.O=C(O)C(F)(F)F` (stereo not drawn) is lower in “Percent Effect” value: -3.89% for the first, -106.4% for the second.

First: c1cc(CN2CCOCC3(CCN(C4CCOCC4)C3)C2)ccn1 (stereo not drawn)
Second: Cc1cccc(CN2CCOCC3(CCN(C4CCOCC4)C3)C2)c1.O=C(O)C(F)(F)F.O=C(O)C(F)(F)F (stereo not drawn)
The “Percent Effect” value of the first is lower: -42.35% for the first, 78% for the second.

Compared with `O=C(N1CCOCC1)[C@@]12CCO[C@@H]1CCN(Cc1cccc(F)c1)C2.O=C(O)C(F)(F)F`, `Fc1cccc(CN2CCOCC3(CCN(C4CCOCC4)C3)C2)c1.O=C(O)C(F)(F)F.O=C(O)C(F)(F)F` (stereo not drawn) is higher in “Percent Effect” value: -31.47% for the first, 77.57% for the second.

Compared with `COc1ccc(CN2CCOCC3(CCN(C4CCOCC4)C3)C2)cc1.O=C(O)C(F)(F)F.O=C(O)C(F)(F)F` (stereo not drawn), `Cc1cccc(CN2CCOCC3(CCN(C4CCOCC4)C3)C2)n1.O=C(O)C(F)(F)F.O=C(O)C(F)(F)F.O=C(O)C(F)(F)F` (stereo not drawn) is lower in “Percent Effect” value: 59.83% for the first, 40.9% for the second.

Going from `Fc1cccc(CN2CCOC3(COCCN(CC4CC4)C3)C2)c1.O=C(O)C(F)(F)F.O=C(O)C(F)(F)F` (stereo not drawn) to `O=C(O)C(F)(F)F.O=C(c1ccoc1)N1CCOC2(COCCN(CC3CC3)C2)C1` (stereo not drawn), the “Percent Effect” value falls from 61.62% to -22.12%.

Compared with `Cc1occc1C(=O)N1CCOCC2(CCN(C3CCOCC3)C2)C1.O=C(O)C(F)(F)F` (stereo not drawn), `O=C(O)C(F)(F)F.O=C([C@@H]1C[C@@H]2CCN(C3CCOCC3)C[C@H]2O1)N1CCOCC1` is higher in “Percent Effect” value: -32.59% for the first, -14.29% for the second.

Compared with `c1cc(-c2cn[nH]c2)ccc1CN1CCCCC1`, `Fc1ccc(CN2CCCC3(COCCN(Cc4c[nH]nn4)C3)C2)cc1.O=C(O)C(F)(F)F.O=C(O)C(F)(F)F` (stereo not drawn) is higher in “Percent Effect” value: -42.56% for the first, 61.69% for the second.

Compared with `CCn1ccnc1CNCc1ccc(C)cc1OC(C)(C)C`, `CCN1CCC(CNc2nccc(C)n2)(N(C)C)CC1` is lower in “Percent Effect” value: 21.04% for the first, -52.36% for the second.

Going from `Cn1cc(CN2CC[C@@H]3[C@H]2CCC(=O)N3c2ccccc2)cn1.O=C(O)C(F)(F)F` to `Cn1cc(CN2CCCC3(COCCN(Cc4c[nH]nn4)C3)C2)cn1.O=C(O)C(F)(F)F.O=C(O)C(F)(F)F` (stereo not drawn), the “Percent Effect” value rises from -62.18% to -58.09%.

First: Cn1cnc2nc3n(c2c1=O)CCC3
Second: COc1ccc2nnc(CCC(=O)Nc3nc4c(s3)CCC4)n2n1
The “Percent Effect” value of the first is lower: -114.6% for the first, -9.679% for the second.

Compared with `O=C(O)C(F)(F)F.O=C(O)C(F)(F)F.c1cc(CN2CCCC3(COCCN(Cc4c[nH]nn4)C3)C2)cs1` (stereo not drawn), `COCCC(=O)N1CCC2(CN(Cc3cccc(Cl)c3)C2)C1` is lower in “Percent Effect” value: 27.82% for the first, -141.8% for the second.

Going from `CO[C@@H]1CC[C@H]2[C@H]1OCCN2C(=O)C1CCOCC1` to `NS(=O)(=O)c1cnn(CCC(=O)N(C2CCCCC2)C2CC2)c1`, the “Percent Effect” value falls from -57.64% to -77.61%.

Compared with `CC(C)(C(=O)NCC(=O)N1CCCC1)c1ccccc1F`, `CC(=O)N(c1ccc(C)cc1)c1nc(CN2CCCCC2C)cs1` (stereo not drawn) is higher in “Percent Effect” value: -11.95% for the first, 61.62% for the second.

First: CC(=O)N(c1ccc(F)cc1)c1nc(CN2CCCC2C(C)C)cs1 (stereo not drawn)
Second: CC(=O)N(c1ccc(C)cc1)c1nc(CN2CCCC(C)C2)cs1 (stereo not drawn)
The “Percent Effect” value of the first is higher: 89.73% for the first, 82.35% for the second.

Going from `CC(=O)N(C)c1nc(CN2CCCC2c2cnn(C)c2)cs1` (stereo not drawn) to `CC(=O)N(C)c1nc(CN2CCCCC2Cn2cncn2)cs1` (stereo not drawn), the “Percent Effect” value falls from -87.18% to -131.1%.
